Laboratory results from PubChem BioAssay (NCI).
This is part of a sample that, as a whole, favours compounds with a hit. Of some 83,000 tested, about 20% had one in any assay.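 Negative percent growth values reflect cell death: -40 means 40% of the cells present at the start died, and -100 means all died.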 Unmarked numbers belong to inactive results. Active and inactive are the calls of the source. The calls were made as follows: active = growth percent below 10; inactive = the rest.

What follows are compounds tested on MDA-MB-468 breast (assay: NCI-60 one-dose screen, 48 h (100 = growth as untreated, 0 = no growth, -100 = all killed)). Conditions: 10 µM unless noted.

Compound | growth
CCOC(=O)CSSCC(=O)OCC | 117%
CC(=O)O[C@H]1CC[C@@]2(C)C(=CC[C@@H]3[C@@H]2CC[C@]2(C)C(c4cccnc4)=CC[C@@H]32)C1 | 26.5%
O=[N+]([O-])c1ccc(S(=O)(=O)NN=C2CCCCC2)cc1 | 115%
CC(C)(C)[Si](C)(C)OC1[C@@H](O[Si](C)(C)C(C)(C)C)[C@@H](CNC(=O)NC(=O)NC(=O)CCl)O[C@H]1n1cnc2c(NC(=O)Nc3ccccc3)ncnc21 (stereo not given in full) | 106%
O=S(=O)(Nc1ccc2ccccc2c1)N1CCCCC1 | 12.8%
C(=N\Nc1ccc2ccccc2n1)/c1ccccn1 | -27% (active)
Cc1nc2c(O)cccc2cc1CO | 95.2%
Clc1cccc(/C=N/Nc2nc(N/N=C/c3cccc(Cl)c3)nc(N3CCOCC3)n2)c1 | 30.8%
CC(=O)Oc1cc(OC(C)=O)c2ccccc2c1OC(C)=O | 72.7%
CC1CCC2(C(=O)O)CCC3(C)C(=CCC4C5(C)CCC(O)C(C)(C)C5CCC43C)C2C1C (stereo not given) | 24.5%
CCCCCCNC(=O)Oc1ccc(/C(=C(/CC)Cc2ccccc2)c2ccc(OCCN3CCCCC3)cc2)cc1 | 86.3%
Fc1ccc2[nH]c3c(NCCCN4CCOCC4)ncnc3c2c1 | 73.2%
CCOc1cccc(-c2nc(N)nc(Nc3ccccc3SSc3ccccc3Nc3nc(N)nc(-c4cccc(OCC)c4)n3)n2)c1 | 107%
NCC(=O)NS(=O)(=O)OC[C@H]1O[C@@H](n2cnc3c(N)ncnc32)[C@H](O)[C@@H]1O | -34.3% (active)
O=[N+]([O-])c1cccc(-c2nc3sccn3c2-c2ccnc(NCCCNS(=O)(=O)c3ccc(Br)cc3)n2)c1 | 29.2%
Clc1cccc(Cl)c1/C=C/c1cc(/C=C/c2c(Cl)cccc2Cl)[nH]n1 | 12.4%
O=C(N/N=C/c1ccc([N+](=O)[O-])cc1)c1ccc2nc(-c3ccc(Cl)cc3)[nH]c2c1 | -38.9% (active)
NS(=O)(=O)Oc1cccc(-c2nc3sccn3c2-c2ccccc2)c1 | 18.6%
COC(=O)[C@H](CC(C)C)NC(=O)NC(=O)NC(=O)CI | 75.9%
C=C1C(=O)O[C@H]2[C@H]1CC/C(COC(=O)n1ccnc1C)=C\CC[C@@]1(C)O[C@@H]21 | 76.4%

Compound | growth
CCCCCCCC(=O)Nc1nc2[nH]c(CN3CCN(Cc4cccc(I)c4)CC3)c(CN3CCN(Cc4cccc(I)c4)CC3)c2c(=O)[nH]1 | -85.6% (active)
O=C(Nc1ccc(F)cc1F)c1cc(I)ccc1O | -1.05% (active)
O=C(Nc1cccc(Cl)c1)Oc1c(Cl)c(Cl)c(Cl)c(Cl)c1Cl | 110%
COc1ccc(C(=O)NCCNc2nccc(-c3c(-c4ccc(F)cc4)nc4sccn34)n2)cc1 | 67.5%
COC1=CC(=O)C(OC)=C(O)C1=O | 91.8%
Cc1ccc(-n2c(C)nn3c(=O)c4c5c(sc4nc23)CN(C)CC5)cc1 | 102%
CC(=O)N1N=C(c2ccc(Nc3nc(Nc4ccc(F)cc4)nc(Nc4ccc(Cl)cc4)n3)cc2)CC1c1ccc(Cl)cc1 (stereo not given) | 104%
Cc1cnc(Nc2ccc(OCCN3CCCC3)cc2)nc1Nc1cccc(S(=O)(=O)NC(C)(C)C)c1 | -16.6% (active)
O=C(Nn1c2c(sc1=Nc1ccccc1)C(=O)c1ccccc1C2=O)c1cc2ccc1CCc1ccc(cc1)CC2 | 105%
Cn1c(=O)cc(NC(=O)CN2CCN(c3cc4c(cc3F)c(=O)c(C(=O)O)cn4C3CC3)CC2)[nH]c1=O | 92.6%
CNC(=O)c1cc(Oc2ccc3nc(NC(=O)Nc4ccc(Cl)c(Cl)c4)sc3c2)ccn1 | 68.3%
COc1cc(C2=NN(C(C)=O)C(c3cccc(Nc4ccnc5cc(C(F)(F)F)ccc45)c3)C2)cc(OC)c1OC (stereo not given) | 50.5%
CCOc1cc(\C=N/N=C(N)/C(N)=N\N=C/c2ccc(O)c(OCC)c2)ccc1O | 111%
COc1ccc(NC(=O)Cn2cc(CN3C(=O)c4ccc([N+](=O)[O-])cc4C3=O)nn2)cc1 | 110%
CCN(CC)CCCC(C)Nc1ccnc2ccc(Oc3ccccc3)cc12 (stereo not given) | 54.7%
C=CCNc1ccccc1 | 108%
CS(=O)(=O)c1ccc(/C=C\C(=O)O)cc1 | 93.6%
CCN1CCN(c2nc(C)cc(NCc3cc(Nc4ccnc5cc(Cl)ccc45)ccc3F)n2)CC1 | -23.1% (active)
CCCCSc1cc(C)nc(N)n1 | 95.8%
O=C1c2cccc3c([N+](=O)[O-])ccc(c23)C(=O)N1CCCCl | -62.2% [100 µM] (active)
